PubChem BioAssay (Tox21)
“And” between values parts separate entries of the source, which are not always exact repeats. Identical values can stand only once. Unmarked numbers belong to inactive results. Where a call stands in place of a potency, no number is given. The source made the active and inactive calls. Unless noted, the call rests on the fitted dose curve; in most records, active means well fitted curve in the direction sought with a large enough effect in the repeat runs; inconclusive means weak or mixed curves; inactive means no such curve, though single readings can be large; an effect the other way counts as inactive or inconclusive.

Columns and labels:
[1] = qHTS assay to identify small molecule antagonists of the glucocorticoid receptor (GR) signaling pathway - cell viability counter screen (AID 720693); further: nearly all actives have a fitted effect of over 55% in size; further: potency means the concentration at half of the fitted maximal effect
[2] = qHTS assay for identifying genotoxic compounds that show differential cytotoxicity against isogenic chicken DT40 cell lines with known DNA damage response pathways - wild type cell line (AID 743012); further: nearly all actives have a fitted effect of over 60% in size; further: potency means the concentration at half of the fitted maximal effect
Outline: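 Quantitative HTS on parental DT40 cells: 40 h compound treatment at 37 C/5% CO2, with viability then determined by CellTiter-Glo luminescence. Values serve as the DNA repair-proficient reference for differential cytotoxicity.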

[3] = qHTS assay for identifying genotoxic compounds that show differential cytotoxicity against isogenic chicken DT40 cell lines with known DNA damage response pathways - Rev3 mutant cell line (AID 743014); further: nearly all actives have a fitted effect of over 55% in size; further: potency means the concentration at half of the fitted maximal effect
[4] = qHTS assay for identifying genotoxic compounds that show differential cytotoxicity against isogenic chicken DT40 cell lines with known DNA damage response pathways - Rad54/Ku70 mutant cell line (AID 743015); further: nearly all actives have a fitted effect of over 60% in size; further: potency means the concentration at half of the fitted maximal effect
[5] = qHTS assay to identify small molecule antagonists of the androgen receptor (AR) signaling pathway - cell viability counter screen (AID 743033; further: nearly all actives have a fitted effect of over 45% in size; further: potency means the concentration at half of the fitted maximal effect)
[6] = target: Androgen receptor (Homo sapiens) (UniProt P10275); assay: qHTS assay to identify small molecule antagonists of the androgen receptor (AR) signaling pathway (AID 743035; active means well fitted inhibition curve with a large enough effect in the signal ratio in the repeat runs, not every such curve was filed as active; inconclusive means weak or mixed curves, or effect the other way; inactive means no such curve, though single readings can be large or run the other way; the % refers to the signal ratio; further: potency means the concentration at half of the fitted maximal effect)
Sequence of Androgen receptor (Homo sapiens) (P10275 whole entry, looked up): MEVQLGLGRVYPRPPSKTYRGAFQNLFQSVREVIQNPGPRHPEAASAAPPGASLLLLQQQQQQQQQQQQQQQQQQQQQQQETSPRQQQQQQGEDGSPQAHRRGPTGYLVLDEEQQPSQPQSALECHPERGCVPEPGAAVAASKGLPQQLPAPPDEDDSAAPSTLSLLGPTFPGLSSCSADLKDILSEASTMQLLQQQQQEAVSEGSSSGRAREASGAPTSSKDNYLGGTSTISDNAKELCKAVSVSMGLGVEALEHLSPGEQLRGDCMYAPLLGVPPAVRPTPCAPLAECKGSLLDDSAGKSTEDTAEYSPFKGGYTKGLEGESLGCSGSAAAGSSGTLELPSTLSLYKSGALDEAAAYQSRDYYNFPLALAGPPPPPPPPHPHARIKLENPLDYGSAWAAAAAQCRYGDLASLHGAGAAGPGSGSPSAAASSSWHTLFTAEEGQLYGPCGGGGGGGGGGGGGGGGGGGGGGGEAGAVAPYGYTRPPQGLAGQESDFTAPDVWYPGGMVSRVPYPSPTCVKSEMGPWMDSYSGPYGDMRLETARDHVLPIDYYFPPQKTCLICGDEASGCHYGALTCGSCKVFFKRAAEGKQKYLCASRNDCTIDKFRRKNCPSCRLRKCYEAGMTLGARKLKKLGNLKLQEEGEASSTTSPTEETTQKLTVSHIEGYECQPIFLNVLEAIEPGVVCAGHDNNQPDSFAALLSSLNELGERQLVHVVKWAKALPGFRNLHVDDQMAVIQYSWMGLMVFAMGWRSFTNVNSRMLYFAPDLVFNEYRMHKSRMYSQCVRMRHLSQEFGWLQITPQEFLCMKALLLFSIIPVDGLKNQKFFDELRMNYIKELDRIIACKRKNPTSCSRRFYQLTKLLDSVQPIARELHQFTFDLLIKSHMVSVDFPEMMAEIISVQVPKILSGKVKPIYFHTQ
Outline: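 Cell line: GeneBLAzer AR-UAS-bla GripTite (HEK293). Stimulus: R1881 added after compound. Exposure: 16 h, 37C, 5% CO2. Readout: LiveBLAzer B/G FRET fluorescence after 2 h at room temperature.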

[7] = target: Androgen receptor (Homo sapiens) (UniProt P10275); assay: qHTS assay to identify small molecule agonists of the androgen receptor (AR) signaling pathway using the MDA cell line (AID 743040; further: nearly all actives have a fitted effect of over 20% in size; further: potency means the concentration at half of the fitted maximal effect)
Outline: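 After a 5 h incubation at 37C and 0% CO2, MDA-kb2 reporter cells were dosed with compounds in DMSO and kept 16 h under the same conditions. Luciferase activity was then read as luminescence with ONE-Glo.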

[8] = target: Androgen receptor (Homo sapiens) (UniProt P10275); assay: qHTS assay to identify small molecule antagonists of the androgen receptor (AR) signaling pathway using the MDA cell line (AID 743042; further: nearly all actives have a fitted effect of over 55% in size; further: potency means the concentration at half of the fitted maximal effect)
Outline: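 Antagonist mode: compounds plus R1881 agonist added to MDA-kb2 AR-luc cells, incubated 16 h at 37C. Luciferase reporter luminescence quantified, with multiplexed CellTiter-Fluor readout for cell viability.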

[9] = qHTS assay to identify small molecule antagonists of the thyroid receptor (TR) signaling pathway - cell viability counter screen (AID 743064); further: nearly all actives have a fitted effect of over 50% in size; further: potency means the concentration at half of the fitted maximal effect
Outline: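 CellTiter-Fluor readout, 30 min at 37 °C/5% CO2, following 23.5 h incubation of GH3.TRE-Luc cells with test compound and 1 nM T3 (final).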

[10] = qHTS assay to identify small molecule antagonists of the thyroid receptor (TR) signaling pathway (AID 743065); further: nearly all actives have a fitted effect of over 55% in size; further: potency means the concentration at half of the fitted maximal effect
Outline: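 Antagonism measured as loss of luciferase signal in GH3 cells stably carrying a TRE-luciferase reporter, co-treated with compound and T3 (1 nM final) for 23.5 h at 37 C. Viability was read in the same well by CellTiter-Fluor.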

[11] = system: thyroid hormone receptor (rat, GH3 cells); assay: qHTS assay to identify small molecule agonists of the thyroid receptor (TR) signaling pathway (AID 743066; calls by dose curve)
[12] = target: Estrogen receptor (Homo sapiens) (UniProt P03372); assay: qHTS assay to identify small molecule antagonists of the estrogen receptor alpha (ER-alpha) signaling pathway (AID 743069; active means well fitted curve in the direction sought with a large enough effect in the signal ratio in the repeat runs, not every such curve was filed as active; inconclusive means weak or mixed curves, or effect the other way; inactive means no such curve, though single readings can be large or run the other way; the % refers to the signal ratio; further: potency means the concentration at half of the fitted maximal effect)
Sequence of Estrogen receptor (Homo sapiens) (P03372 whole entry, looked up): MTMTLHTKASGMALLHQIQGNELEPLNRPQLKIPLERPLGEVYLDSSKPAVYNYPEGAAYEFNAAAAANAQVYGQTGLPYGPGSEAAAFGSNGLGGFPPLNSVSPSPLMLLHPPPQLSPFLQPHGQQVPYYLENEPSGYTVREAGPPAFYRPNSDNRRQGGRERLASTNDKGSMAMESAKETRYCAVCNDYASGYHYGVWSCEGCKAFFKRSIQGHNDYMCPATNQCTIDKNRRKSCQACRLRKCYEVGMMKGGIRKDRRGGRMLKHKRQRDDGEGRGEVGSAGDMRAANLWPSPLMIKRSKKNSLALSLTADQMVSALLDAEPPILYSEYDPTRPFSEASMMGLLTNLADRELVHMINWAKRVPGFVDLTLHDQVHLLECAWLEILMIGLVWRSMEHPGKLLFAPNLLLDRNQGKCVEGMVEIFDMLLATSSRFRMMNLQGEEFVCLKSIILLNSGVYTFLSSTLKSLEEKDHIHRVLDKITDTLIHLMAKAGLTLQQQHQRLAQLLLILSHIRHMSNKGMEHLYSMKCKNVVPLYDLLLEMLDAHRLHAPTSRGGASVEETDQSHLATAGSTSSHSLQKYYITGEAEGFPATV
Outline: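 Compound effects are measured against 17beta-estradiol stimulation in HEK293 cells with a UAS-controlled beta-lactamase reporter for ER-alpha. Exposure lasts 18 hr at 37C; LiveBLAzer B/G FRET substrate follows for 2 hr at room temperature.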

[13] = qHTS assay to identify small molecule antagonists of the estrogen receptor alpha (ER-alpha) signaling pathway - cell viability counter screen (AID 743074; calls by dose curve;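 further: HEK293 cells carrying ER-alpha-UAS-bla reporter stimulated with 17beta-estradiol; nearly all actives have a fitted effect of over 45% in size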; further: potency means the concentration at half of the fitted maximal effect)
[14] = target: Estrogen receptor (Homo sapiens) (UniProt P03372); assay: qHTS assay to identify small molecule agonists of the estrogen receptor alpha (ER-alpha) signaling pathway (AID 743075; calls by dose curve; further: potency means the concentration at half of the fitted maximal effect); conditions: HEK293 ER-alpha-UAS-bla, beta-lactamase FRET ratio, 18 h; activation: at 70.1 µM (top of the series)
[15] = target: Estrogen receptor (Homo sapiens) (UniProt P03372); assay: qHTS assay to identify small molecule agonists of the estrogen receptor alpha (ER-alpha) signaling pathway using the BG1 cell line (AID 743079); conditions: BG1Luc4E2 cells, ERE-luciferase agonist, 22 h; further: nearly all actives have a fitted effect of over 20% in size
[16] = qHTS assay to identify small molecule antagonists of the estrogen receptor alpha (ER-alpha) signaling pathway using the BG1 cell line (AID 743080; calls by dose curve; further: nearly all actives have a fitted effect of over 25% in size; further: potency means the concentration at half of the fitted maximal effect)
Outline: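 Antagonist mode: compounds in DMSO were pinned onto BG1-Luc-4E2 cells alongside 17beta-estradiol agonist, incubated 21.5 h, and ERE-driven luciferase measured with ONE-Glo. Cytotoxicity was multiplexed using CellTiter-Fluor fluorescence.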

[17] = qHTS assay to identify small molecule antagonists of the estrogen receptor alpha (ER-alpha) signaling pathway using the BG1 cell line - cell viability counter screen (AID 743081);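 further: compound given together with 17beta-estradiol as the ER stimulus; nearly all actives have a fitted effect of over 45% in size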; further: potency means the concentration at half of the fitted maximal effect
[18] = target: Aromatase (Homo sapiens) (UniProt P11511); assay: qHTS assay to identify aromatase inhibitors (AID 743083); further: nearly all actives have a fitted effect of over 55% in size; further: potency means the concentration at half of the fitted maximal effect
Sequence of Aromatase (Homo sapiens) (P11511 whole entry, looked up): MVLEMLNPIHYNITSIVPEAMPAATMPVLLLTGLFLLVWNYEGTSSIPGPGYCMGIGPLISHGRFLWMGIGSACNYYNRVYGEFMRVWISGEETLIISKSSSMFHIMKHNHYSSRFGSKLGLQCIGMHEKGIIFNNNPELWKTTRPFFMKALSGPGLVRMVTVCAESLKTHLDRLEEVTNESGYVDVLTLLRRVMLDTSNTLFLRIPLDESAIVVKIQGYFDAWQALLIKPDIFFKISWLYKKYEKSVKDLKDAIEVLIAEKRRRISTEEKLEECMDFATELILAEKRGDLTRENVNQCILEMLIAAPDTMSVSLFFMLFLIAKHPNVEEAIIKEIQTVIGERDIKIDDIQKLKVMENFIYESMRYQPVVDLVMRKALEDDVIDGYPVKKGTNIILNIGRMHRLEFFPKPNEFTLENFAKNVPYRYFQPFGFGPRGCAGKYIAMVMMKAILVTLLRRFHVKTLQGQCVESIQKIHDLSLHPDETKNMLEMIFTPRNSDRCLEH

[19] = qHTS assay to identify small molecule antagonists of the androgen receptor (AR) signaling pathway using the MDA cell line - cell viability counter screen (AID 743041; further: nearly all actives have a fitted effect of over 45% in size; further: potency means the concentration at half of the fitted maximal effect)
Outline: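 R1881-driven MDA-kb2 AR-luc cells, 3,000/well, were dosed with library compounds for 16 h; cell health came from CellTiter-Fluor fluorescence in the reporter wells.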

Row | SMILES | Potency [1] | Potency [2] | Potency [3] | Potency [4] | Potency [5] | Potency [6] | Potency [7] | Potency [8] | Potency [9] | Potency [10] | Potency [11] | Potency [12] | Potency [13] | Potency [14] | activation ([15]; at 70.3 µM (top of the series)) [%] | Potency [16] | Potency [17] | Potency [18] | Potency [19] | activation ([15]; at 95 µM (top of the series)) [%]
1 | Clc1ccc2nsnc2c1NC1=NCCN1 | inactive | inactive | inactive | inactive | inactive | inactive | 26.6 µM (active) | inactive | inactive | inactive | inactive | inactive | inactive | inactive | 1.06 | inactive | inactive | inactive |  | 
2 | O=c1cc(-c2ccc(O)cc2)oc2cc(O)cc(O)c12 | 49 µM (active) | 27.3 µM (active) | 69.5 µM (active) and 27.3 µM (active) | 31 µM (active) and 13.7 µM (active) | inactive |  |  |  | 55.2 µM (active) | 61.9 µM (active) and 30.6 µM (active) | inactive |  |  |  |  |  |  |  | inactive | 
3 | Cc1c(C)c2c(c(C)c1OC(=O)CCC(=O)O)CC[C@@](C)(CCC[C@H](C)CCC[C@H](C)CCCC(C)C)O2 | 26.8 µM (active) | inactive | inactive | inactive | inactive |  |  |  | 23.7 µM (active) | inactive | inactive |  | inactive |  |  |  | inactive | inactive | inactive | 
4 | CCCCCCCCCCCCCCCCCC[N+](C)(C)C | 24.6 µM (active) | 2.74 µM (active) | 1.37 µM (active) | 2.74 µM (active) | 43.8 µM (active) |  | inactive | 24.4 µM (active) | 12.2 µM (active) |  |  |  | 43.8 µM (active) |  |  |  |  | 21.8 µM (active) | 48.7 µM (active) | 
5 | Fc1ccc([C@@H]2CCNC[C@H]2COc2ccc3c(c2)OCO3)cc1 | inactive | 3.76 µM (active) | 7.5 µM (active) | 7.5 µM (active) | 8.49 µM (active) | 13.4 µM (active) | inactive | 21.1 µM (active) | 11.9 µM (active) | 10.6 µM (active) |  |  |  | inactive |  | inactive |  |  | 18.8 µM (active) | 
6 | c1ccc(CSCc2ccccc2)cc1 | inactive | inactive | inactive | inactive | inactive |  |  |  | inactive | inactive | inactive |  | inactive |  |  |  | inactive | inactive | inactive | 
7 | [Cl][Bi]([Cl])([c]1ccccc1)([c]1ccccc1)[c]1ccccc1 | 48.7 µM (active) | 1.36 µM (active) | 2.16 µM (active) | 2.42 µM (active) | 12.2 µM (active) |  |  | 13.6 µM (active) | 1.71 µM (active) | 0.682 µM (active) |  |  | 48.7 µM (active) | 6.13 µM [inconclusive] (active) |  |  | 60.8 µM (active) | 6.82 µM (active) | 27.1 µM (active) | 
8 | OCCN(CCO)c1nc(N2CCCCC2)c2nc(N(CCO)CCO)nc(N3CCCCC3)c2n1 | inactive | 11.9 µM (active) | 9.44 µM (active) | 10.6 µM (active) | inactive |  | inactive | inactive |  | 23.7 µM (active) | inactive |  | inactive |  |  |  |  | inactive |  | 
9 | Oc1ccc(C2(c3ccc(O)cc3)CC3CC2C2CCCC32)cc1 (stereo unspecified) | inactive | inactive | inactive | inactive | 47 µM (active) |  | inactive |  | 26.2 µM (active) | 29.4 µM (active) | inactive | 0.0592 µM [inconclusive] (active) |  |  |  | 1.31 µM (active) | inactive | 1.86 µM (active) |  | 
10 | CCCCCCCCCCCCCC[P+](CCCC)(CCCC)CCCC (tested in a mixture with another compound) | 8.76 µM (active) | 0.388 µM (active) | 0.218 µM (active) | 0.218 µM (active) | 0.983 µM (active) | 1.75 µM (active) |  | 3.46 µM (active) | 4.35 µM (active) |  |  |  |  |  |  |  | 15.4 µM (active) | 4.35 µM (active) |  | 
11 | C=CC(=O)OCC(CO)(COCC(COC(=O)C=C)(COC(=O)C=C)COC(=O)C=C)COC(=O)C=C | 4.31 µM (active) | 0.34 µM (active) | 0.428 µM (active) | 0.303 µM (active) | 3.84 µM (active) | 1.93 µM (active) | inactive | 1.07 µM (active) | 1.52 µM (active) |  |  |  | 21.6 µM (active) | 10.8 µM [inconclusive] (active) |  |  | 13.5 µM (active) | 2.4 µM (active) | 1.2 µM (active) | 
12 | Cc1cccc2c1cc1ccc3cccc4ccc2c1c34 | inactive | inactive | inactive | inactive | inactive |  |  |  | inactive | inactive | inactive |  | inactive |  |  | inactive |  | inactive | inactive | 15.8
13 | CO[Si](CCCNc1ccccc1)(OC)OC | inactive | 12.2 µM (active) | 15.4 µM (active) | 8.63 µM (active) | inactive |  |  |  | inactive | inactive | inactive |  | inactive |  |  |  | inactive | inactive | inactive | 
